From the supplement of paper PMC10849652 come the findings set out here.

About 7,900 targets were measured; listed, in parts, are those with a hit and a random draw of the rest. About 0.6% of all pairs of compound and target were hits.

Chain of UniProt Q8WUY8 (Q8WUY8 whole entry, looked up): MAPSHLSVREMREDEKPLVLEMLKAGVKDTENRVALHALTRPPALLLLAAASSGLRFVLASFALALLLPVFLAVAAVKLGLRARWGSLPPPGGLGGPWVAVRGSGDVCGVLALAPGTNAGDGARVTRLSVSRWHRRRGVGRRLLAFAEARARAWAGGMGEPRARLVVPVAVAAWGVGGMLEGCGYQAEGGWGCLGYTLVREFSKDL
Chain of UniProt Q9Y6R0 (Q9Y6R0 whole entry, looked up): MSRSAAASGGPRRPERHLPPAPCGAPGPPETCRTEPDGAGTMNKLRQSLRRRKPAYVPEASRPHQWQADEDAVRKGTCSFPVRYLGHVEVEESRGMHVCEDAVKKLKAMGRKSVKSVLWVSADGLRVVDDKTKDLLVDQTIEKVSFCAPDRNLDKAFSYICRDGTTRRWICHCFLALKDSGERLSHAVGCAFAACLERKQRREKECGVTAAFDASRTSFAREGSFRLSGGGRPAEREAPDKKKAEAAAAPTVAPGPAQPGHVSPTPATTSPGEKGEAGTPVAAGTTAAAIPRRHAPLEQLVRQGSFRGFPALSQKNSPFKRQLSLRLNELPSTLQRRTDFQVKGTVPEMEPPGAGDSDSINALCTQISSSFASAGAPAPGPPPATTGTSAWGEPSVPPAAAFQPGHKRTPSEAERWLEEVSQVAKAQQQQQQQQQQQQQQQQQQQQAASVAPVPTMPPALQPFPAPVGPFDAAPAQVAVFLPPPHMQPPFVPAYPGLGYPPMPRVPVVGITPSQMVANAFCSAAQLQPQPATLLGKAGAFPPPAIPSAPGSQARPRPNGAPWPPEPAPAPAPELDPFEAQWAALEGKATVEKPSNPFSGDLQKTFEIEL
Chain of UniProt O60890 (O60890 whole entry, looked up): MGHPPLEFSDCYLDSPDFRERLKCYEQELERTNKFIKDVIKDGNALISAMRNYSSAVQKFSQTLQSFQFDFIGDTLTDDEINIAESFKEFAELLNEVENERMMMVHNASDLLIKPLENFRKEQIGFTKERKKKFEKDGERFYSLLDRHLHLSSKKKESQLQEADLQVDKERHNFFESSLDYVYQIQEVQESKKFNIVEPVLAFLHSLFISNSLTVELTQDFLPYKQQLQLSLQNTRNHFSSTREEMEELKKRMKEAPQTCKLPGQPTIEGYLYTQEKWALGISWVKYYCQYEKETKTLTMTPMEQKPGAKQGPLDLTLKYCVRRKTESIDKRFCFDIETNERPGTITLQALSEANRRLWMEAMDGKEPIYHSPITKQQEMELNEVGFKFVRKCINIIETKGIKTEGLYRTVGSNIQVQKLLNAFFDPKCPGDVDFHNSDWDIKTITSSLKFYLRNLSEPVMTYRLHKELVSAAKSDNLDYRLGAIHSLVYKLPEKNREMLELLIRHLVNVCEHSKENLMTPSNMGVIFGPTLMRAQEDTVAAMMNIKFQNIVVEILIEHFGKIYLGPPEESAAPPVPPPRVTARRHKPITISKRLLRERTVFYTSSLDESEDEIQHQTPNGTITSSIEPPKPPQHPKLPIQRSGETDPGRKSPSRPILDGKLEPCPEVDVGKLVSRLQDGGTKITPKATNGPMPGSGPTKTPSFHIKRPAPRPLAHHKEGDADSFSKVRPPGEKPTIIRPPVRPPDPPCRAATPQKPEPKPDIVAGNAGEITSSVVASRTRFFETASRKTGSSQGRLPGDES
Chain of UniProt O75607 (O75607 whole entry, looked up): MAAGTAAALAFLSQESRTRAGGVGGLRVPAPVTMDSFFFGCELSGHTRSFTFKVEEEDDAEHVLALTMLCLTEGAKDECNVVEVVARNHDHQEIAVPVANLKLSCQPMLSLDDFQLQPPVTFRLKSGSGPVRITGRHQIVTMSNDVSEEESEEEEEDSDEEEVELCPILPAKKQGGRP
Chain of UniProt Q9H019 (Q9H019 whole entry, looked up): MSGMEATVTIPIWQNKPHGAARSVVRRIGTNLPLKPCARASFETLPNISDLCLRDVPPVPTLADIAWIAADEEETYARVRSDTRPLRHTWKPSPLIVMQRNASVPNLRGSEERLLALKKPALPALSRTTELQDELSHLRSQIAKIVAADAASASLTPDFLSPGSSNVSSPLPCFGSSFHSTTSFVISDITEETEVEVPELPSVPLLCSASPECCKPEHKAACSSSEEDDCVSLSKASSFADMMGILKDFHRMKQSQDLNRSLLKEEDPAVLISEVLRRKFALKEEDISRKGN
Chain of UniProt Q15746 (Q15746 whole entry, looked up): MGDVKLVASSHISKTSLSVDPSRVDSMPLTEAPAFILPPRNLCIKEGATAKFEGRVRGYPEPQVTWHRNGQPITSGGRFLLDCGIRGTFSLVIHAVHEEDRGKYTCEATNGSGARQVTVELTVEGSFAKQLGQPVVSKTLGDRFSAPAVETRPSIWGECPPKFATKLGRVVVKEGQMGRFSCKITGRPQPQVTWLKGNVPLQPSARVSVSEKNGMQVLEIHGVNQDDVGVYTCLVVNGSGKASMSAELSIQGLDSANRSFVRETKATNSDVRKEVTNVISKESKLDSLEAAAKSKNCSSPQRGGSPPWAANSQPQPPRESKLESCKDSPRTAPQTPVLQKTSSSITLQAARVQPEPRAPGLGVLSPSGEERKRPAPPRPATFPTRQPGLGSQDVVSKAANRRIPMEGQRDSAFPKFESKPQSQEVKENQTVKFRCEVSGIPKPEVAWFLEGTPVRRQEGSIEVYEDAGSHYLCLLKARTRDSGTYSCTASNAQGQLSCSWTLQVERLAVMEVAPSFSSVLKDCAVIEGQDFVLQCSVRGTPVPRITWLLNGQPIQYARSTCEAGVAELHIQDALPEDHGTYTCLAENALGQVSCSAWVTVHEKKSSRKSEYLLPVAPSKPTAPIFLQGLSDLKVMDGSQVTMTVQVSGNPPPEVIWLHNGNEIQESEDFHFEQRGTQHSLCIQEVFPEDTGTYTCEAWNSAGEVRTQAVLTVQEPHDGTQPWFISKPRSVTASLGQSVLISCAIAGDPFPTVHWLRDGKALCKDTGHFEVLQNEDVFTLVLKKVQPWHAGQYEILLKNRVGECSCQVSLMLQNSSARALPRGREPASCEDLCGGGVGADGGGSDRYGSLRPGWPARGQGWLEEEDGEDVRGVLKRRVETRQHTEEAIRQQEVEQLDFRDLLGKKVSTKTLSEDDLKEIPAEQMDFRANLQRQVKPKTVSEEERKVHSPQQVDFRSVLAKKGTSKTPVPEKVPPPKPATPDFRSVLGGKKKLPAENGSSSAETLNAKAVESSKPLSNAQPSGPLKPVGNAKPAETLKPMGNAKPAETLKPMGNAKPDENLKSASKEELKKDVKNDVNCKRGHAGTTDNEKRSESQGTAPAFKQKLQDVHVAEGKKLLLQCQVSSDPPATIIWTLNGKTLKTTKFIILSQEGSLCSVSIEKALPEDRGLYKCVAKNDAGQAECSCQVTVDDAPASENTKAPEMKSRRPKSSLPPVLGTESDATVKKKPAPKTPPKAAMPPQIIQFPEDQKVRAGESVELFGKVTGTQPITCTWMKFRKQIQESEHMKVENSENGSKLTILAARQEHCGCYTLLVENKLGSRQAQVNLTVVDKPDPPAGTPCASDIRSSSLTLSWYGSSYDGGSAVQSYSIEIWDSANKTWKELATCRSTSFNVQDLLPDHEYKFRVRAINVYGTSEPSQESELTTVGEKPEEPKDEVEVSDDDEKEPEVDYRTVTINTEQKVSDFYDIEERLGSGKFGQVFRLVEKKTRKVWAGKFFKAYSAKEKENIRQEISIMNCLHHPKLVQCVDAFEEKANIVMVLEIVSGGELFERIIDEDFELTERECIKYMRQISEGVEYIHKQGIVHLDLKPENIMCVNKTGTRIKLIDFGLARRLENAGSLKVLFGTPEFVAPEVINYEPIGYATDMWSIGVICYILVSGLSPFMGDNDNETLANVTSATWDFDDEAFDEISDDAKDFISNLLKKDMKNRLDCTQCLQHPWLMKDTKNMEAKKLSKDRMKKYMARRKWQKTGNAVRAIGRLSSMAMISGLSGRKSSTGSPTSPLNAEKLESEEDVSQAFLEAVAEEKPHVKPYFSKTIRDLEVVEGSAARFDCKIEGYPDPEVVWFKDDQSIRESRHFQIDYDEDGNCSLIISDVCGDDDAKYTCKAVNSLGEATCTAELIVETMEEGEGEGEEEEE
Chain of UniProt P51956 (P51956 whole entry, looked up): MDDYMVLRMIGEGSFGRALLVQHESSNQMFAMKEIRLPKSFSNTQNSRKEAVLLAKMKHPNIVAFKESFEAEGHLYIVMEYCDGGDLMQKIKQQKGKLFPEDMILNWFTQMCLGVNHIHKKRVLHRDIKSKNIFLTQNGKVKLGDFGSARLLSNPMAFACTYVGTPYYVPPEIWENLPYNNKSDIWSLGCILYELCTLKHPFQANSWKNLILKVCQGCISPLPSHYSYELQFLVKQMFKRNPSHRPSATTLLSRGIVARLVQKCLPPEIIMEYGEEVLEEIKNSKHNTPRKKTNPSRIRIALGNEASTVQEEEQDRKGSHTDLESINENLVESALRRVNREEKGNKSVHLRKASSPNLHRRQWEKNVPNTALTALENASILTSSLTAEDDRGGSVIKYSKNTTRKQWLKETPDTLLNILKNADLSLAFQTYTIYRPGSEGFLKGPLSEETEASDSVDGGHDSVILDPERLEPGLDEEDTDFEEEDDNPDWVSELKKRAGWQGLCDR
Chain of UniProt Q9Y2X3 (Q9Y2X3 whole entry, looked up): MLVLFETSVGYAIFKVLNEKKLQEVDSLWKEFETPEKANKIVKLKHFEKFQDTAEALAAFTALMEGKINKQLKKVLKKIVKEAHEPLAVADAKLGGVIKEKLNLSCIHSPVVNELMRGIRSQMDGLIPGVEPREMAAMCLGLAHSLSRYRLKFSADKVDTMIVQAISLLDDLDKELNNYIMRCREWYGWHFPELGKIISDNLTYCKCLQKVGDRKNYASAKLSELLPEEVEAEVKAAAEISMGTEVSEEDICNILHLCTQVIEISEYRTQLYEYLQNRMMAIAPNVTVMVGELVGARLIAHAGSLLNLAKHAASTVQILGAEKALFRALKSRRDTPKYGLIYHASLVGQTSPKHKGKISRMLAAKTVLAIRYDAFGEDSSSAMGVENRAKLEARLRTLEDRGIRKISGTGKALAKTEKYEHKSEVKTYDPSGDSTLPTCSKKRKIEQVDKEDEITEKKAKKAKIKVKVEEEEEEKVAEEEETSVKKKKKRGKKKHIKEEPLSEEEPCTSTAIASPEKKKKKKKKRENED

Compound in this assay: CC1=NC(=CC=C1)C2=C(N=C(N2)C(C)(C)C)C3=CC4=NC=CN=C4C=C3
As to the kind of experiment: log2 fold change, soluble protein after heating vs DMSO (PISA); higher = thermal stabilisation; K562 cells, 10 uM, 30 min; active = over 0.2 and 3.5 SD of the protein, either way, in both replicates (recomputed). A digest of the protocol:
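K562 cells at 2×10^6 cells/mL were exposed to 10 μM compound for 30 min, then aliquots were heated for 3 min across 48°C-58°C, pooled, and extracted in PBS containing 0.5% NP-40 at 4°C. The supernatant after 21,000xg for 90 min was taken as soluble protein and measured by TMTpro 16plex LC-MS/MS with channel sums equalised. Thermal stability is reported relative to control samples, with values from duplicates. Fold changes are given on a log2 scale.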
Turning to NFYB (UniProt P25208), the log2 fold change is 0.025 (inactive).

Consider NME7 (UniProt Q9Y5B8), for which the log2 fold change was 0.059 (inactive).

MPHOSPH8 isoform 2 (UniProt Q99549): the log2 fold change was -0.022 (inactive). Next, NPM3 (UniProt O75607): -0.056 (inactive); MTFR1L (UniProt Q9H019): -0.122 (inactive). In the case of NA, A0A2R8Y3M9 it was 0.178 (inactive); in that of NME2P1 (UniProt O60361), 0.004 (inactive); in that of MON1A (UniProt Q86VX9), 0.061 (inactive). Next, NCOA7 (UniProt Q8NI08): 0.016 (inactive); NCK1 (UniProt P16333): 0.102 (inactive). PAFAH2 (UniProt Q99487): the log2 fold change was -0.038 (inactive). For the target NAT14 (UniProt Q8WUY8), the log2 fold change was 0.031 (inactive). In the case of NUMBL (UniProt Q9Y6R0) it was -0.081 (inactive); in that of NDFIP1 (UniProt Q9BT67), -0.1 (inactive).

For NA isoform 3 (UniProt Q4G0T1), the log2 fold change is -0.057 (inactive).

With PACS1 (UniProt Q6VY07), the log2 fold change is 0.087 (inactive).

With NPC1 (UniProt O15118), the log2 fold change was 0.066 (inactive). Take MRPS21 (UniProt P82921): the log2 fold change is 0.107 (inactive).

In the case of MRPS16 (UniProt Q9Y3D3), the log2 fold change was 0.132 (inactive). In the case of NOP58 (UniProt Q9Y2X3) it was -0.073 (inactive); in that of MYLK (UniProt Q15746), 0.202 (inactive); in that of MLX (UniProt Q9UH92), 0 (inactive).

OSBPL3 (UniProt Q9H4L5): the log2 fold change is -0.062 (inactive). As for NUDT7 (UniProt P0C024), the log2 fold change is 0.197 (inactive). With OPHN1 (UniProt O60890), the log2 fold change is 0.218 (inactive).

Consider NAA11 (UniProt Q9BSU3), for which the log2 fold change was 0.021 (inactive). On to MYSM1 (UniProt Q5VVJ2), for which the log2 fold change is 0.006 (inactive).

For the target NECTIN2 isoform 2 (UniProt Q92692), the log2 fold change is -0.104 (inactive). Next, MRPL46 (UniProt Q9H2W6): -0.064 (inactive); MRPS33 (UniProt Q9Y291): -0.004 (inactive); MT-ND1 (UniProt P03886): -0.034 (inactive). In the case of NCOA5 (UniProt Q9HCD5) it was -0.315 (inactive). Next, MRPS26 (UniProt Q9BYN8): -0.03 (inactive); MRFAP1 (UniProt Q9Y605): -0.045 (inactive); ORC5 (UniProt O43913): -0.038 (inactive). Consider NEK3 (UniProt P51956), for which the log2 fold change is -0.108 (inactive).
